Screen size: about 69,000 compounds; about 8,600 (12%) showed an effect of 50% or more. For the sample, strong results were picked, then their nearest neighbours and some compounds at random.
Tested on: Plasmodium berghei
Assay: Screen against P. berghei liver stage (PbLuc), transformed with Luciferase, at 10uM
Assay type: functional, HepG2
Conditions: tested at 10 uM

| SMILES | INHIBITION [%] |
| --- | --- |
| COc1ccc(C2CCCN2C(=O)NCCCn2cccn2)cc1 (centres undefined) | 56 |
| CC1CCCN(Cc2coc(-c3cccc(F)c3)n2)C1 (centres undefined) | 18.6 |
| Cc1noc(C)c1CN1CCc2ncc(CN3CCCC3)n2CC1 | 40.8 |
| COC(=O)CNC(=O)c1cn(-c2ccccn2)c(=O)c2ccccc12 | -21.4 |
| CN(CCc1cccs1)C1CCCN(Cc2noc(C3CC3)n2)C1 (centres undefined) | 51.8 |
| CCN(Cc1nc(COC)no1)Cc1cc2ccc(F)cc2[nH]c1=O | 0.546 |
| Cc1occc1CN(C)C(=O)Nc1ccc(=O)n(C)c1 | 44.3 |
| Cc1cc(C)n(-c2ccc3nnc(C)n3n2)n1 | -14.9 |
| Cc1nc(N(C)C)ncc1C(=O)N[C@@H]1CCc2ccccc21 | 27.4 |
| CC(C)c1ccc(NS(=O)(=O)C=c2[nH]c(=O)n3cccc3c2=O)cc1 | -26.1 |
| CNC(=O)C1(C)CCCN(c2cnccn2)C1 (centres undefined) | -26.2 |
| Cc1cc(N(C)CCn2ccnc2C)n2nccc2n1 | 48.1 |
| CC(O)CC(C)(C)CNS(=O)(=O)c1cccc(Cl)c1C#N (centres undefined) | 53.5 |
| Cc1noc(C)c1CN1C[C@@H]2COC[C@@H](C(=O)N3CCCO3)[C@@H]2C1 | 57.9 |
| O=C1OCCN1CCNC(=O)C1(N2CCCCC2)Cc2ccccc2C1 | 6.54 |
| Cc1ccc(N2CCCC(NCc3ccsc3)C2)nn1 (centres undefined) | 5.44 |
| CN(C)c1nc2sc(C(=O)N3CCN(C(=O)OC(C)(C)C)CC3)cc2s1 | -9.39 |
| CC(=O)N1CCCC1c1ccc(-c2c(C)noc2C)cn1 (centres undefined) | 25.6 |
| Cc1cccc(OCCNC(=O)CN2CCc3cncnc3C2)c1 | 22.3 |
| CCC[C@H]1CN(C(=O)Cn2ccccc2=O)C[C@@H]1NS(C)(=O)=O | 20.6 |
| Cc1cc(N2CCCC2c2nnc3n2CCCCC3)nc(N)n1 (centres undefined) | 63.6 |
| CC(=O)NCCNC(=O)N(C)Cc1ccc2c(c1)OCCO2 | 56.6 |

| SMILES | INHIBITION [%] |
| --- | --- |
| Cc1cc(S(C)(=O)=O)c(C)c(S(=O)(=O)N2CCCCCC2)c1 | 36.4 |
| Cc1ccc(C(=O)N2CCC(Oc3ccc(C)c(C)c3)CC2)c(=O)[nH]1 | 69.65 |
| O=C(c1ccc(C2CCNC2)cc1)N1CCC(N2CCC(O)CC2)CC1 (centres undefined) | -8 |
| Cn1cnnc1CN1CCC2(CCCN(C3CCCC3)C2=O)C1 (centres undefined) | -15.6 |
| Cc1cc(CN2CCN(C(=O)NCc3c(C)noc3C)CC2)on1 | 44.3 |
| CC(NC(=O)Cc1cccs1)c1nnc2n1CCC2 (centres undefined) | -12.2 |
| COc1ccccc1C(=O)N1CC(=O)N(CC2CC2)CC(O)C1 (centres undefined) | 34.3 |
| Cn1cc(C(=O)N[C@@H]2CN(Cc3cccnc3)[C@@H]3CCCO[C@@H]32)cn1 | 3.25 |
| Cn1c(CN2CCCC2)nnc1C1CCCN(C(=O)C2CCOCC2)C1 (centres undefined) | 70.1 |
| CN1CCCCC1c1ncc2c(n1)CCN(CCCc1ccccc1)C2 (centres undefined) | 26.8 |
| CN(C)C(=O)N1CCC2(CC1)C(c1cnn(C)c1)CC(=O)N2C (centres undefined) | 39.2 |
| Cc1cc(C)n2c(CCCNS(=O)(=O)c3ccc(F)cc3)nnc2n1 | 15.4 |
| Cc1ccc(-c2ccnc(N3CCC4(CCO4)CC3)n2)c(C)n1 | 36.5 |
| O=C(c1cnccn1)N1CCCC2(CCN(Cc3ccc(F)cc3)C2)C1 (centres undefined) | 8.03 |
| Cc1occc1C(=O)N1C[C@@H](OCc2cccnc2)[C@H]2OCCC[C@@H]21 | -63.1 |
| CC(=O)Nc1ccc(Cl)c(C(=O)N(C)C(C)c2nccs2)c1 (centres undefined) | 61 |
| Cc1nn(C)c(C)c1CC(=O)NCc1cccnc1N1CCOCC1 | 1.48 |
| CN(C)CCN1C(=O)CC[C@@H]2[C@H]1CCN2Cc1cccc(C#N)c1 | 49.7 |
| Cc1nnc(SCCCNC(=O)c2ccc3c(c2)OCO3)s1 | 33.4 |
| CCCOc1ccc(CN)c(OC(F)F)c1 | 45.2 |
| COc1cc(-c2cnnc(NCC3CC3)n2)cc(OC)c1OC | 31.7 |
| CC(=O)Nc1nc(CN2CCOC(Cn3cncn3)C2)cs1 (centres undefined) | 11.6 |

| SMILES | INHIBITION [%] |
| --- | --- |
| c1coc(CNCC2Cn3nncc3CO2)c1 (centres undefined) | 62.9 |
| NC(=O)C(NC(=O)COC1CCCCC1)c1ccccc1 (centres undefined) | 22.5 |
| Cc1cc(C)c(Cn2cncn2)cc1CN1CC[C@@H]2CC[C@H](C1)N2 | 19.4 |
| COc1ccc(C)cc1CNC(=O)C1=NN(c2ccccc2)C(=O)CN1 | -174 |
| Cc1nn(Cn2ccc(C(=O)N3CCC(C)CC3)n2)c(C)c1Cl | -20.8 |
| COc1ccccc1C(=O)N1CCOCC1c1c(C)n[nH]c1C (centres undefined) | -34.8 |
| CCCN1CCc2c(C(=O)N(C)Cc3ccccn3)nn(C)c2C1 | 55.6 |
| CCc1cc(N(C)Cc2ncc[nH]2)nc(N2CCOCC2)n1 | 25.8 |
| O=C(NC1CC1)C1CCCN(c2cccc(C(F)(F)F)n2)C1 (centres undefined) | -28.8 |
| CC(C)c1nnc2n1CCN(Cc1ncc(-c3ccccc3)o1)C2 | 38.85 |
| OC(COc1ccccc1)CN1CCc2c(ncn2C2CC2)C1 (centres undefined) | 5.97 |
| CCOCC1CN(C(=O)C2CCOCC2)Cc2cnn(C)c21 (centres undefined) | 59.9 |
| COc1ccc(OCCNC(=O)N2CCS(=O)(=O)CC2)cc1 | -16.35 |
| CCS(=O)(=O)N1C[C@@H](O)[C@H](N(C)Cc2ccc(F)cc2)C1 | 11.94 |
| CCOC1CCC2(CCN(C(=O)c3csnn3)CC2)c2ccccc21 (centres undefined) | 56.4 |
| Clc1ccc2cccnc2c1CN1CCCC(Cn2cncn2)C1 (centres undefined) | 22.9 |
| Cc1ccc(-c2cn[nH]c2C2CCCN(c3cnccn3)C2)cc1 (centres undefined) | 53.7 |
| CCc1nc(C2CCCN2C(=O)c2c[nH]c(C)n2)no1 (centres undefined) | 26.1 |
| O=C(NCc1ccco1)[C@H]1CC[C@@H]2[C@@H](CCN2c2ncccn2)O1 | 7.77 |
| O=C(NCCCO)C1(CC2CC(c3ccc(F)cc3)=NO2)CCOCC1 (centres undefined) | 36 |
| CCN(CC)S(=O)(=O)NCc1ccc(-c2ccc(C(N)=O)c(C)n2)cc1 | -5.8 |
| CCc1nnc2n1CCN(C(=O)c1cnn(C)c1C1CC1)C2 | 53.9 |

| SMILES | INHIBITION [%] |
| --- | --- |
| Cn1cnc2c1C(COCC1CC1)CN(C(=O)c1cscn1)C2 (centres undefined) | 58.8 |
| O=C(O)CNc1cc(-c2cc(C3CC3)ncn2)c2cc[nH]c2n1 | 19.5 |
| O=C(c1noc2c1CCCC2)N1CCCC(c2nccs2)C1 (centres undefined) | 13.7 |
| CC(C1CCN(Cc2c(Cl)cncc2Cl)CC1)N1CCOCC1 (centres undefined) | 52.5 |
| CC(C)c1nc2c(n1C)CCN(CC(=O)Nc1nncs1)C2 | -12.2 |
| Cc1cc(C(N)=O)ccc1NC(=O)c1nc(N2CCCC2)ncc1Cl | 20.1 |
| CCOCc1ncn2c1CN(C(=O)Nc1ccccc1)CC2 | -27 |
| CCS(=O)(=O)N1CCCn2cnc(COc3cccnc3)c2C1 | 14.6 |
| CCNC(=O)N1CCC(Nc2nccc(NCC)n2)CC1 | 20.4 |
| c1cnc(N2CCO[C@H]3CN(Cc4csnn4)C[C@H]32)nc1 | 42.7 |
| Cc1ccc(CN2CCN(Cc3ccc(N(C)C)nc3)CC2=O)cc1C | 44 |
| CCc1c(C(=O)N2CCC(CC(N)=O)CC2)cnn1C(C)(C)C | 47.1 |
| CCN1CCN(C2CCN(CC(=O)NCC(F)(F)F)CC2)C1=O | -3.2 |
| Cc1n[nH]c(C)c1C1COCCN1C(=O)c1ccc(Cl)o1 (centres undefined) | -0.482 |
| CN(CC1CCCCO1)c1nc(-c2cccnc2)nc2c1CCNC2 (centres undefined) | 72.3 |
| O=C(NCc1ccccn1)[C@@H]1COC[C@H]2CN(C3CCC3)C[C@H]21 | 26.4 |
| O=C(c1cc[nH]n1)N1CCCC1c1ccccn1 (centres undefined) | 13.5 |
| CC(=O)c1cc(CC(=O)NCc2ccc(F)cc2)cs1 | -38.2 |
| CC(C)[C@H]1COC(=O)N1CC(=O)N1CCN(C(=O)c2ccco2)CC1 | 7.6 |
| CN1CCN(C[C@@H]2CN(Cc3c(Cl)cncc3Cl)C[C@@H]2CO)CC1 | -56.2 |
| O=S(=O)(c1cccs1)N1CCCn2cnc(CO)c2C1 | 26.3 |
| Cc1nc(CN)cc(NCc2ccccc2-n2cncn2)n1 | 33.7 |

| SMILES | INHIBITION [%] |
| --- | --- |
| CC(C)N1CCCCC1CCn1cnc2cc(C(F)(F)F)ccc2c1=O (centres undefined) | 47.9 |
| O=C(C1CCCC1)N1CCCC([C@@H]2C[C@H](C(F)F)n3ncnc3N2)C1 (some centres undefined) | 0.788 |
| O=C(c1c2c(NCC3CC3)ncnc2n2ccccc12)N1CCCC1 | 26.5 |
| Cc1nc(C)c2c(n1)CCN(C(=O)C1(C#N)CC1)CC2 | 23.1 |
| Cc1nccn1-c1ccc(C(C)NCc2cccn2C)cc1 (centres undefined) | 53.4 |
| O=c1ccc(-c2cccs2)nn1CN1CCOC(c2ccccc2)C1 (centres undefined) | -16.5 |
| Fc1ccc(NCc2ncc[nH]2)cc1Br | 58.1 |
| Cc1noc(C[C@@H]2COC[C@H]3CN(S(=O)(=O)C4CC4)C[C@@H]23)n1 | 24.9 |
| C[C@@H]1CN(Cc2cccc(F)c2)C[C@]12CCN(Cc1cccnc1)C2=O | -13.4 |
| Cc1nc(C)n(CC2CCCN2CCOc2cccc(F)c2)n1 (centres undefined) | 37.9 |
| CN(C)c1nc2c(c(N3CCc4ccccc4C3)n1)CCNC2 | 66.7 |
| Cn1ccnc1C1(O)CCN(C(=O)Cc2ccccc2)CC1 | 7.635 |
| O=C(O)c1ccc(CC2CCN(S(=O)(=O)N3CCOCC3)C2)cc1 (centres undefined) | 32.5 |
| O=C(NCC1Cn2nnc(-c3ccsc3)c2CO1)N1CCCC1 (centres undefined) | 2.26 |
| CC1(C)CNC(=O)c2nc(CCN3CCOCC3)[nH]c2C1 | -13 |
| Cc1nc(N)cc(C2CCN2CCOc2ccccc2)n1 (centres undefined) | -0.232 |
| CC(=O)N1CCCC(c2ccccn2)C1 (centres undefined) | 15.9 |
| Cn1ccc(C(=O)N2CCC(c3cc(CCO)n(C)n3)C2)n1 (centres undefined) | -3.94 |
| O=C1CNc2ncnc(N3CCN(Cc4ccccc4)CC3)c2N1 | 30 |
| CCc1noc(CN2CCN(C(=O)c3ccccc3F)CC2)n1 | 43.3 |
| Cc1cnccc1-c1cnn(CCNC(=O)C(C)(C)C)c1C1CC1 | 39.7 |
